From PubChem
mHTT-CaM PPI inh – mutant huntingtin-calmodulin interaction inhibitors – biochemical, AlphaScreen, primary screen; P42858; hit rate 3.6% among 190,000; inhibition, % at 15 µM; AlphaScreen His-mHTT/GST-CaM binding, luminescence;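 further: 0% = both proteins with DMSO and 100% = one protein alone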
Pf apPOL block – Pf-apPOL inhibitors, biochemical, fluorescence; Plasmodium falciparum apicoplast DNA polymerase (apPOL); Recombinant Pf-apPOL, molecular beacon fluorescence, 1.5 h; inhibition, % at 10 µM; hit rate 0.25% among 210,000; AID 1794808, 2022
Starred values were filed as active, the others as inactive; ! = not confirmed by another sample. A selection: hits, their analogues and other compounds. The true share with any hit is near 3.6%. No stated cut-off is given here; in the data, active means inhibition above about 50%; inactive means the rest.

What do the screens show for `O=C1OC(c2ccc(I)cc2)=N/C1=C\c1cccc(Br)c1`?
mHTT-CaM PPI inh: -3; Pf apPOL block: 6

What do the screens show for `CC(=O)Nc1ccc(CNc2ccc3c(c2)CCC3)cc1`?
mHTT-CaM PPI inh: 39; Pf apPOL block: 4

Results for COc1cc(/C=C2\C(=O)ON=C2C)cc(Br)c1OC ?
mHTT-CaM PPI inh: 24; Pf apPOL block: 4

How did COc1cc2c(cc1OC)C(COc1ccc(C(C)C)cc1)N(C(=O)C13CC4CC(CC(C4)C1)C3)CC2 (stereo not drawn) do in these assays?
mHTT-CaM PPI inh: 7; Pf apPOL block: -2

How did Cc1ccc(C2(O)NC(S)=C(C#N)C(c3ccc(F)cc3)C2[n+]2ccccc2)cc1 (stereo not drawn) do in these assays?
mHTT-CaM PPI inh: 82*; Pf apPOL block: 0

What do the screens show for `C=CCNC(=O)C1CC=CCC1C(=O)NCCc1ccccc1` (stereo not drawn)?
mHTT-CaM PPI inh: 13; Pf apPOL block: -2

What do the screens show for `CCc1ccc2c(c1)C(=O)C(=O)N2`?
mHTT-CaM PPI inh: 21; Pf apPOL block: -4

How did COc1ccc([C@H]2C[C@H](O)[C@@H](n3cc(-c4ccc(F)cc4)nn3)CN2CC2CCCCC2)cc1 do in these assays?
mHTT-CaM PPI inh: 69*; Pf apPOL block: 1

How did CCCn1ccc2oc(C)c(C(=O)N3CCN(c4ccccc4)CC3)c2c1=O do in these assays?
mHTT-CaM PPI inh: 29; Pf apPOL block: 1

Results for Cn1cc2c3c(cccc31)CN(C(=O)Nc1ccccc1)CC2 ?
mHTT-CaM PPI inh: 12; Pf apPOL block: -4

Results for c1ccc(CNCc2cnc[nH]2)cc1 ?
mHTT-CaM PPI inh: 94*; Pf apPOL block: -8

What do the screens show for `CCN1/C(=C/c2cccc[n+]2C)C=Cc2ccccc21`?
mHTT-CaM PPI inh: 19; Pf apPOL block: 3

Results for COc1ccccc1C(=O)NC1CCN(c2ccccc2C(=O)N2CCCC2)CC1 ?
mHTT-CaM PPI inh: 8; Pf apPOL block: -9

What do the screens show for `CCNC(=O)c1cc(=O)[nH]c2ccc(F)cc12`?
mHTT-CaM PPI inh: -4; Pf apPOL block: -3

How did O=C(O)c1ccc([N+](=O)[O-])c2c1NC(c1ccc([N+](=O)[O-])cc1)C1CC=CC21 (stereo not drawn) do in these assays?
mHTT-CaM PPI inh: 37; Pf apPOL block: -2

How did CCC(C)(C)c1ccc(OCC(N)=O)c(C(C)(C)CC)c1 do in these assays?
mHTT-CaM PPI inh: 19; Pf apPOL block: -10

Results for COc1ccc2c(c1)-c1cc(Cl)ccc1S(=O)(=O)N2C(C)=O ?
mHTT-CaM PPI inh: 87*; Pf apPOL block: -2

Results for CCOc1ccccc1C(=O)N1CCc2cc(OC)c(OC)cc2C1COc1ccccc1OC (stereo not drawn) ?
mHTT-CaM PPI inh: 55*; Pf apPOL block: -4

How did COc1ccc(-c2nnc(NC(=O)c3ccc(S(=O)(=O)N4CCCCCC4)cc3)o2)cc1 do in these assays?
mHTT-CaM PPI inh: 8; Pf apPOL block: 0

Results for CC(=O)N1CCC2(CC1)N=C(c1cc(Cl)ccc1O)CC(c1ccc(F)cc1)N2 (stereo not drawn) ?
mHTT-CaM PPI inh: 100*; Pf apPOL block: -3

Results for COc1ccc(CC(=O)Nc2ccc3c(c2)Cc2ccccc2-3)cc1OC ?
mHTT-CaM PPI inh: -3; Pf apPOL block: -2

What do the screens show for `COc1ccc(C#CCO)cc1`?
mHTT-CaM PPI inh: 4; Pf apPOL block: 1

What do the screens show for `COc1ccc(-c2c(C)oc3cc(OC(=O)C(C)C)ccc3c2=O)cc1OC`?
mHTT-CaM PPI inh: 84*; Pf apPOL block: -7

Results for Cc1ccc(N(C(=O)Cc2ccccc2)C2C=CS(=O)(=O)C2)cc1Cl (stereo not drawn) ?
mHTT-CaM PPI inh: -4; Pf apPOL block: 3

Results for O=C(NCc1ccco1)Nc1ccc2snnc2c1 ?
mHTT-CaM PPI inh: 4; Pf apPOL block: -2

How did Cc1nn(C)c(C)c1Sc1ccc(Br)cc1 do in these assays?
mHTT-CaM PPI inh: 60*!; Pf apPOL block: -3

How did O=C(Nc1ccc2oc(-c3ccccc3Cl)nc2c1)c1ncn[nH]1 do in these assays?
mHTT-CaM PPI inh: 77*; Pf apPOL block: 58*

What do the screens show for `CCOc1ccc(-n2c(SC(CC)C(=O)N(CC)CC)nc3n[nH]c(C)c3c2=N)cc1` (stereo not drawn)?
mHTT-CaM PPI inh: 52*; Pf apPOL block: -3

How did CCOc1ccc2c(c1)-c1c(ssc1=S)C(C)(C)N2 do in these assays?
mHTT-CaM PPI inh: 51*

Results for COc1ccccc1NC(=O)c1c(NCc2ccccn2)sc2c1CCC(C)C2 (stereo not drawn) ?
mHTT-CaM PPI inh: 46; Pf apPOL block: -16

What do the screens show for `NS(=O)(=O)c1ccc(Br)s1`?
Pf apPOL block: -12

What do the screens show for `CCOc1ccc(NCC(O)Cn2c(C)c(C)c3ccccc32)cc1` (stereo not drawn)?
mHTT-CaM PPI inh: 84*; Pf apPOL block: -2

Results for COc1ccc(N2CCN(CC(O)COc3ccccc3C(C)(C)C)CC2)cc1 (stereo not drawn) ?
mHTT-CaM PPI inh: 71*; Pf apPOL block: 2

What do the screens show for `COc1cc(/C=C2\C(=O)NN(c3ccc(C)c(C)c3)C2=O)cc(OC)c1OC`?
mHTT-CaM PPI inh: 50; Pf apPOL block: 11

Results for COc1cccc(C(=O)Nc2cccc3cccnc23)c1 ?
mHTT-CaM PPI inh: -46; Pf apPOL block: -2

How did CC(=O)N1CCCC2(CC(c3ccccc3)=CO2)C1 (stereo not drawn) do in these assays?
mHTT-CaM PPI inh: -8; Pf apPOL block: -4

Results for COc1ccc(NC(NC(=O)c2cccs2)C(=O)c2ccccc2)cc1 (stereo not drawn) ?
mHTT-CaM PPI inh: 40; Pf apPOL block: -1

Results for Clc1ccc(CSc2nc(NCc3ccco3)c3ccccc3n2)cc1 ?
mHTT-CaM PPI inh: 25; Pf apPOL block: -8

How did CC1CCCN(c2cc(C(=O)NCc3cccc(Cl)c3)c3ccccc3n2)C1 (stereo not drawn) do in these assays?
mHTT-CaM PPI inh: -24; Pf apPOL block: 5

Results for Cc1[nH]c2ccccc2c1SCCNC(=O)C(C)(C)Oc1ccc(Cl)cc1 ?
mHTT-CaM PPI inh: 98*; Pf apPOL block: 1

Results for Oc1c(Cl)cc(Cl)cc1C=NNC(=S)NC1CC2CCC1C2 (stereo not drawn) ?
Pf apPOL block: -6

What do the screens show for `Cc1cc(C)nc(SC2=CS(=O)(=O)c3ccccc32)n1`?
mHTT-CaM PPI inh: -2; Pf apPOL block: 25

How did N#Cc1cccc(CN2CCCC(c3nc(-c4ccncc4)n[nH]3)C2)c1 (stereo not drawn) do in these assays?
mHTT-CaM PPI inh: 18; Pf apPOL block: -7

How did Cc1ccc(C(=O)NC(C)C)c(C2CCN(Cc3ccc(F)cc3)CC2)n1 do in these assays?
mHTT-CaM PPI inh: -4; Pf apPOL block: -6

What do the screens show for `O=C(Nc1c(Cc2ccccc2)nc2ccccn12)C(Cl)Cl`?
mHTT-CaM PPI inh: 44; Pf apPOL block: 22

What do the screens show for `N#CC1=C(N)N(c2ccc(F)cc2)C2=C(C(=O)CCC2)C1c1ccc(Br)s1` (stereo not drawn)?
mHTT-CaM PPI inh: 86*; Pf apPOL block: 1

Results for CSC(=CC(=O)c1sc2scc(C)c2c1C)SC ?
Pf apPOL block: -8

Results for COc1cccc(C2=NN3C(C2)c2cccc(OC)c2OC32CCCCC2)c1 (stereo not drawn) ?
mHTT-CaM PPI inh: 52*; Pf apPOL block: -14
